{
  "source": "PubChem BioAssay (NCATS)",
  "key": {"[1]": {"test": "qHTS of pediatric cancer cell lines to identify multiple opportunities for drug repurposing: Primary screen for TC32 cells (AID 1347089); further: nearly all actives have a fitted effect of over 60% in size; further: potency means the concentration at half of the fitted maximal effect", "conditions": "TC32 Ewing sarcoma viability, CellTiter-Glo luminescence, 48 h; series mostly up to 45.8 µM", "how_it_was_run": "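In the primary qHTS, MIPE compounds were tested at 11 concentrations (0.78 nM to 46 µM) and NPC compounds at 8 (0.59 nM to 46 µM) on TC32 cells for 48 h. CellTiter-Glo luminescence gave viability.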"}, "[2]": {"test": "qHTS of pediatric cancer cell lines to identify multiple opportunities for drug repurposing: Primary screen for DAOY cells (AID 1347090); further: nearly all actives have a fitted effect of over 55% in size; further: potency means the concentration at half of the fitted maximal effect", "conditions": "DAOY medulloblastoma viability, CellTiter-Glo luminescence, 48 h; series mostly up to 46 µM", "how_it_was_run": "(§1)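 Cell viability, CellTiter-Glo luminescence; 500-1,000 cells/well, 8- or 11-point titration, 48 h compound exposure at 37 degrees C, 5% CO2. Controls: DMSO neutral, bortezomib 2.3 µM final as positive.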"}, "[3]": {"test": "qHTS of pediatric cancer cell lines to identify multiple opportunities for drug repurposing: Primary screen for SJ-GBM2 cells (AID 1347091)", "conditions": "SJ-GBM2 viability, CellTiter-Glo luminescence, 48 h; series mostly up to 46 µM", "how_it_was_run": "as §1"}, "[4]": {"test": "NS1 protein of Zika virus - qHTS assay to identify small molecule inhibitors in human HEK 293 cells (AID 1347053)", "conditions": "HEK293 ZIKV MR766 infection, NS1 TR-FRET, 24 h; series mostly up to 46.1 µM", "how_it_was_run": "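In this cell-based screen, HEK 293 cultures received compound for one hour before Zika MR766 at MOI = 0.5. NS1 was quantified 24 hours later by TR-FRET, normalized to virus-free wells and infected wells.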"}, "[5]": {"molecular_target": "T1, Tyrosine-protein phosphatase non-receptor type substrate 1 (Homo sapiens) + Leukocyte surface antigen CD47 (Homo sapiens) (UniProt P78324+Q08722)", "T1 sequence (P78324 whole entry, looked up)": "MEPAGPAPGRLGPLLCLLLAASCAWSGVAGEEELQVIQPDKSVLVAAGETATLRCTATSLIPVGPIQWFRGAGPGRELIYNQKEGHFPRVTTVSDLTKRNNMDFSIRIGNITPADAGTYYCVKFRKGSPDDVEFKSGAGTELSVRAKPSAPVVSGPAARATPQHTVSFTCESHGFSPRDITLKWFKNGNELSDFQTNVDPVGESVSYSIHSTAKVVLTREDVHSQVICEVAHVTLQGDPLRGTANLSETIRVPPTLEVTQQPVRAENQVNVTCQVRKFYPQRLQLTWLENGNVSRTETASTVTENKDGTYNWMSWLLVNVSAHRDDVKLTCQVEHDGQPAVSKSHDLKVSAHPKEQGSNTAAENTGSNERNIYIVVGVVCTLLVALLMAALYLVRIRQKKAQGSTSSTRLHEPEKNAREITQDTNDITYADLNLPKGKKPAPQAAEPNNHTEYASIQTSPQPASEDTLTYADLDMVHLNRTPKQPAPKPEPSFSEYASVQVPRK", "T1 sequence (Q08722 whole entry, looked up)": "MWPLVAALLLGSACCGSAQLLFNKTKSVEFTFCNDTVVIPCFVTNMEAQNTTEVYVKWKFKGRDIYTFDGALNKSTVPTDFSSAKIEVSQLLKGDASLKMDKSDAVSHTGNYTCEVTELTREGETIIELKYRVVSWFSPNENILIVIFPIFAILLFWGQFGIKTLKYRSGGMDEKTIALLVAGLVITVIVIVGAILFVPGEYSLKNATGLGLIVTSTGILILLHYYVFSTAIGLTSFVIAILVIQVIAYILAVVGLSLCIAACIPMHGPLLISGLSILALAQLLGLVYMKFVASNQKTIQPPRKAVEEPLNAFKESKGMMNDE", "test": "CD47-SIRPalpha protein protein interaction - LANCE assay qHTS validation (AID 1347057; active means well fitted curve in the direction sought with a large enough effect in the signal ratio, with a control signal flat, not every such curve was filed as active; the % refers to the signal ratio)", "conditions": "Recombinant CD47-His / biotin-SIRPalpha, TR-FRET ratio; series mostly up to 38.3 µM", "how_it_was_run": "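Inhibition of soluble CD47/SIRPalpha ectodomain association by titrated compounds, measured as 665/615 nm time-resolved FRET ratio after sequential 30 min room-temperature incubations.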"}, "[6]": {"molecular_target": "T1, Tyrosine-protein phosphatase non-receptor type substrate 1 (Homo sapiens) + Leukocyte surface antigen CD47 (Homo sapiens)", "test": "CD47-SIRPalpha protein protein interaction - HTRF assay qHTS validation (AID 1347058; active means well fitted curve in the direction sought with a large enough effect in the signal ratio, not every such curve was filed as active; the % refers to the signal ratio)", "conditions": "TR-FRET HTRF CD47-His / biotin-SIRPalpha binding, ratio 665/615; series mostly up to 38.3 µM", "how_it_was_run": "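Soluble extracellular domains (6His-CD47, Avi-tag-biotinylated SIRPalpha) in PBS pH 7.4 with 0.05% IGEPAL CA-630. Compounds were preincubated 30 min at RT with CD47 and anti-His-Eu, then SIRPalpha and SAV-XL665 were added. TR-FRET 665/615 ratio.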"}, "[7]": {"molecular_target": "Parathyroid hormone/parathyroid hormone-related peptide receptor (Homo sapiens) (UniProt Q03431)", "sequence (Q03431 whole entry, looked up)": "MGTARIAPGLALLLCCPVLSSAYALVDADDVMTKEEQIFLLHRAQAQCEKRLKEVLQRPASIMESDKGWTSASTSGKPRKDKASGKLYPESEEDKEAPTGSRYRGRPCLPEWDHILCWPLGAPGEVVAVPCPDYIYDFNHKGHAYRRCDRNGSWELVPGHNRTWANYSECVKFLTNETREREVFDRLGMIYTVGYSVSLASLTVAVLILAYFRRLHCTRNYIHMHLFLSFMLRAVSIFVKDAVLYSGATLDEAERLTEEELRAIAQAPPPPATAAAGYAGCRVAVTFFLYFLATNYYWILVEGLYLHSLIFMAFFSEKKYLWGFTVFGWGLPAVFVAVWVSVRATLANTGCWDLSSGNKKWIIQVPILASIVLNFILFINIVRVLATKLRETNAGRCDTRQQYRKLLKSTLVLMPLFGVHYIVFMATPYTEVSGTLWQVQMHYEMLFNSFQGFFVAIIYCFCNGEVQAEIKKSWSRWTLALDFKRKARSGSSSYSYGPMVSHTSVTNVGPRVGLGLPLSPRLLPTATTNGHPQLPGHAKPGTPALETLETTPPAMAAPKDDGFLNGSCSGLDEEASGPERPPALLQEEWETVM", "test": "qHTS for PTHR1 Agonists: Optimization Screen against the NCGC LOPAC library (AID 1347079)", "conditions": "HEK293 GP2 PTHR1 GloSensor cAMP luminescence, 1 h; series mostly up to 57.1 µM", "how_it_was_run": "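Signal increase flags agonism. GP2 cells, derived from HEK-293, express human PTHR1 and a GloSensor cAMP construct.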"}},
  "note": "“And” between values parts separate entries of the source, which are not always exact repeats. Equal values may be shown once. Records with an inconclusive call do not appear. Entries that show only a call come without a potency. The source made the active and inactive calls. Unless noted, the call rests on the fitted dose curve; in most records, active means well fitted curve in the direction sought with a large enough effect; inconclusive means small, poorly fitted or top-dose-only effect, or another doubt; inactive means no such curve, though single readings can be large; an effect the other way counts as inactive or inconclusive. Wherever potency is given: potency means the concentration at half of the fitted maximal effect.",
  "data": [
    {"smiles": "COc1ccc(-c2c(-c3ccc(O)cc3O)n[nH]c2C)cc1", "values": [
      {"measurement": "Potency", "setting": "[1]", "value": "inactive"}
    ]},
    {"smiles": "COc1ccc(C2=N[C@H](c3ccc(Cl)cc3)[C@H](c3ccc(Cl)cc3)N2C(=O)N2CCNC(=O)C2)c(OC(C)C)c1", "values": [
      {"measurement": "Potency", "setting": "[1]", "value": "inactive"},
      {"measurement": "Potency", "setting": "[2]", "value": "23.5 µM (active)"},
      {"measurement": "Potency", "setting": "[3]", "value": "14.8 µM (active)"}
    ]},
    {"smiles": "Cc1cc(Nc2nc(N[C@@H](C)c3ncc(F)cn3)ncc2Cl)n[nH]1", "values": [
      {"measurement": "Potency", "setting": "[4]", "value": "inactive"},
      {"measurement": "Potency", "setting": "[2]", "value": "2.96 µM (active)"},
      {"measurement": "Potency", "setting": "[3]", "value": "23.5 µM (active)"}
    ]},
    {"smiles": "COc1cc2c(cc1OC)CN(CCc1ccc(NC(=O)c3cccc4c(=O)c5cccc(OC)c5[nH]c34)cc1)CC2", "values": [
      {"measurement": "Potency", "setting": "[4]", "value": "inactive"},
      {"measurement": "Potency", "setting": "[1]", "value": "inactive"},
      {"measurement": "Potency", "setting": "[3]", "value": "inactive"}
    ]},
    {"smiles": "COc1ccc(-c2ccc3c(N4CCOC[C@H]4C)nc(N4CCOC[C@H]4C)nc3n2)cc1CO", "values": [
      {"measurement": "Potency", "setting": "[1]", "value": "165 nM (active)"},
      {"measurement": "Potency", "setting": "[3]", "value": "0.0083 µM (active)"}
    ]},
    {"smiles": "COc1ccc(-c2ccc3c(N4CCOCC4)nc(N4C[C@@H](C)O[C@@H](C)C4)nc3n2)cc1CO", "values": [
      {"measurement": "Potency", "setting": "[3]", "value": "0.296 µM (active)"}
    ]},
    {"smiles": "Cc1ccccc1C(C(=O)NC1CCCC1)N(C(=O)Cn1cnc2ccccc21)c1cccc(F)c1", "note": "(configuration not stated)", "values": [
      {"measurement": "Potency", "setting": "[1]", "value": "inactive"},
      {"measurement": "Potency", "setting": "[2]", "value": "inactive"},
      {"measurement": "Potency", "setting": "[3]", "value": "inactive"}
    ]},
    {"smiles": "COc1ccc(-c2oc3cc(OC)ccc3c2C(=O)c2ccc(C#N)cc2)cc1", "values": [
      {"measurement": "Potency", "setting": "[4]", "value": "inactive"},
      {"measurement": "Potency", "setting": "[1]", "value": "inactive"},
      {"measurement": "Potency", "setting": "[3]", "value": "1.18 µM (active)"}
    ]},
    {"smiles": "CCn1c(-c2nonc2N)nc2cnc(Oc3cccc(NC(=O)c4ccc(OCCN5CCOCC5)cc4)c3)cc21", "values": [
      {"measurement": "Potency", "setting": "[4]", "value": "14800 nM (active)"},
      {"measurement": "Potency", "setting": "[1]", "value": "inactive"},
      {"measurement": "Potency", "setting": "[3]", "value": "0.235 µM (active)"}
    ]},
    {"smiles": "Nc1cccc(S(=O)(=O)N2CCCN(S(=O)(=O)c3ccc4c(c3)OCCO4)CC2)c1", "values": [
      {"measurement": "Potency", "setting": "[1]", "value": "inactive"},
      {"measurement": "Potency", "setting": "[2]", "value": "inactive"}
    ]},
    {"smiles": "COc1ccc2c3n(c(=NC(=O)c4cccnc4)nc2c1OC)CCN3", "values": [
      {"measurement": "Potency", "setting": "[4]", "value": "inactive"},
      {"measurement": "Potency", "setting": "[2]", "value": "1.87 µM (active)"},
      {"measurement": "Potency", "setting": "[3]", "value": "18.7 µM (active)"}
    ]},
    {"smiles": "CN[C@@H](C)C(=O)N[C@H]1CCCC[C@H]2CC[C@@H](C(=O)N[C@@H](c3ccccc3)c3cn(CCCCc4ccc(CCCCn5cc([C@@H](NC(=O)[C@@H]6CC[C@@H]7CCCC[C@H](NC(=O)[C@H](C)NC)C(=O)N76)c6ccccc6)nn5)cc4)nn3)N2C1=O", "values": [
      {"measurement": "Potency", "setting": "[4]", "value": "inactive"},
      {"measurement": "Potency", "setting": "[1]", "value": "inactive"},
      {"measurement": "Potency", "setting": "[3]", "value": "inactive"}
    ]},
    {"smiles": "N#CC[C@H](C1CCCC1)n1cc(-c2ncnc3[nH]ccc23)cn1", "values": [
      {"measurement": "Potency", "setting": "[4]", "value": "inactive"},
      {"measurement": "Potency", "setting": "[1]", "value": "inactive"},
      {"measurement": "Potency", "setting": "[3]", "value": "inactive"}
    ]},
    {"smiles": "CCCS(=O)(=O)Nc1ccc(F)c(C(=O)c2c[nH]c3ncc(Cl)cc23)c1F", "values": [
      {"measurement": "Potency", "setting": "[4]", "value": "inactive"},
      {"measurement": "Potency", "setting": "[1]", "value": "inactive"},
      {"measurement": "Potency", "setting": "[3]", "value": "10.5 µM (active)"}
    ]},
    {"smiles": "Cc1cc2c(C(C)C)c(O)c(O)c(C=O)c2c(O)c1-c1c(C)cc2c(C(C)C)c(O)c(O)c(C=O)c2c1O", "values": [
      {"measurement": "outcome", "setting": "[5]", "value": "inactive"},
      {"measurement": "outcome", "setting": "[6]", "value": "inactive"},
      {"measurement": "outcome", "setting": "[7]", "value": "inactive"},
      {"measurement": "Potency", "setting": "[1]", "value": "inactive"},
      {"measurement": "Potency", "setting": "[2]", "value": "21.1 µM (active) and 14.8 µM (active)"},
      {"measurement": "Potency", "setting": "[3]", "value": "4.22 µM (active) and 3.72 µM (active)"}
    ]}
  ]
}
